Screening data: PubChem BioAssay, National Center for Advancing Translational Sciences (NCATS)
Pf Dd2 growth = blocks in vitro growth of P. falciparum Dd2; P. falciparum Dd2 growth, SYBR Green, 72 h; Potency, µM (doses to about 28.9 µM), inactives show at the highest dose activity, negative = inhibition, usual class: inhibitors; 120,000 compounds, 4.3% hits; AID 1347417; active = well fitted inhibition curve with a large enough effect;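 note: plate controls were DMSO vehicle for no effect and reference drug for full effect; nearly all actives have a fitted effect of over 65% in size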
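Infected erythrocytes (Dd2, 0.3% parasitemia, 2.5% hematocrit final) are added to compound in RPMI-1640/Albumax II medium, grown 72 h at 37C in low oxygen, then lysed with saponin/Triton-X containing SYBR Green and read by fluorescence.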
The depositor's hits bear a star; ! = not confirmed by another sample; [ ] = another dose, or the depositor's remark. The entries come from a sample that favours hits as a whole. Potency is the fitted concentration of half-maximal effect.

Cc1ccc(CN2C(=O)NC3(CCCN(C(=O)c4cc(F)ccc4F)C3)C2=O)cc1 (stereo not given) was read as Pf Dd2 growth -20%.
`CNc1cc(C)nc(N2C[C@H](NC(=O)C3CCOCC3)[C@@H](C3CC3)C2)n1` gave Pf Dd2 growth -4%.
For COc1cccc(-c2nc(C3CC(=O)N(C4CCCCC4)C3)no2)c1 (stereo not given) the results were Pf Dd2 growth 39%.
Cn1cc(CN2Cc3ccc(C(=O)Nc4nccs4)cc3OCC2=O)cn1 was read as Pf Dd2 growth inactive.
`O=C(C1CCC(CNS(=O)(=O)c2ccc(Br)s2)CC1)N1CCN(c2ccccc2)CC1` (stereo not given) gave Pf Dd2 growth -6%.
For Cc1ccc(-c2onc(C)c2C)cc1S(=O)(=O)N1CCN(c2ccccc2F)CC1 the results were Pf Dd2 growth 14%.
For CCn1cc(CNC(=O)c2ccc(OC3CCN(S(=O)(=O)N(C)C)CC3)cc2)cn1 the results were Pf Dd2 growth -25%.
Screening COc1ccc2c(ccn2CCNC(=O)C2CC(=O)N(c3n[nH]c4ccccc34)C2)c1 (stereo not given) returned Pf Dd2 growth inactive.
Screening CCCNC(=O)N1C[C@@H](Oc2cccnc2)C[C@@H]1C(=O)N1CCOCC1 returned Pf Dd2 growth 4%.
CN(CC1CCOCC1)S(=O)(=O)Cc1ccccc1Cl was read as Pf Dd2 growth inactive.
O=C1N(CCc2ccccc2)c2ccccc2C12CCN(CC1CC1)C2 (stereo not given) was read as Pf Dd2 growth 5µM*!.
For CCN(CC)CCCNC(=O)c1nn(-c2ccc(OC)cc2)c(=O)c2c1c1ccccc1n2C the results were Pf Dd2 growth 6%.
For Cc1cnc(CC2CCN(S(=O)(=O)c3ccc(C#N)cc3)C2)n1C1CC1 (stereo not given) the results were Pf Dd2 growth 10µM*.
Screening Cc1ccccc1Cn1c(SCc2ccc(C(=O)NCCc3ccccc3)cc2)nc2ccncc21 returned Pf Dd2 growth 7.1µM*.
`O=C(c1cccc(F)c1)N1CCCC1c1nc(C2CCOCC2)no1` (stereo not given) gave Pf Dd2 growth -3%.
For COc1ccc(CC(=O)NCC(c2ccc(Cl)cc2)N2CCOCC2)cc1 (stereo not given) the results were Pf Dd2 growth 49%[0.594 µM].
COc1ccc(Cl)cc1S(=O)(=O)N1CCN(C(=O)c2cc(-c3ccc(Br)cc3)n[nH]2)CC1 was read as Pf Dd2 growth 10µM*.
Cn1cnc(S(=O)(=O)N2CCC3(CC2)NCCc2c3[nH]c3ccccc23)c1 was read as Pf Dd2 growth -8%.
`COc1ccc(CNC(=O)N2CCOCC2CC(=O)N2CCCC2)cc1` (stereo not given) gave Pf Dd2 growth -11%.
`COCCN1C(=O)c2ccccc2C(C(=O)Nc2nc3ccccc3s2)C12CCCCC2` (stereo not given) gave Pf Dd2 growth 2.5µM*.
For COc1cccc(C2Cn3nnc(-c4nc(-c5cccc(C(F)(F)F)c5)no4)c3CO2)c1 (stereo not given) the results were Pf Dd2 growth inactive.
For CC1CCC(NC(=O)Cn2ncc3c4ccccc4n(Cc4ccc(F)cc4)c3c2=O)CC1 (stereo not given) the results were Pf Dd2 growth -8%.
Screening O=C(c1nc(-c2ccc(Cl)cc2Cl)c2ccccn12)N1CCN(c2ncccn2)CC1 returned Pf Dd2 growth -12%.
`O=C(NC1CCCCC1)c1ccc(CSc2nc3ccncc3n2Cc2cccc(F)c2)cc1` gave Pf Dd2 growth 11µM*.
CCCCOC(=O)c1ccc(NC(=O)c2sc3nc(C)cc(C)c3c2N)cc1 was read as Pf Dd2 growth -14%.
`CCCOCCN1CCN(c2nc(CCN)nc3ccccc23)CC1` gave Pf Dd2 growth -11%.
Screening CN(C)c1cccc(-c2cnc(Nc3ccc4c(c3)OCCO4)c3c2CCO3)c1 returned Pf Dd2 growth -29%[44.1 µM].
For CCN1CCN(C(=O)C2(CCO)CCN(Cc3ccccc3)C2)CC1 (stereo not given) the results were Pf Dd2 growth 9%.
`CC1Oc2ccc(NC(=O)c3ccc4c(c3)OCO4)cc2CN(Cc2ccccc2)C1=O` (stereo not given) gave Pf Dd2 growth -21%.
Screening Cc1ccc(-c2c3c(=O)n(C)c(=O)n(C)c3cn2-c2cc(C)ccc2O)cc1 returned Pf Dd2 growth 5.6µM*.
Screening Cc1noc(C)c1S(=O)(=O)N[C@@H]1C[C@H](Cn2cc(-c3cccnc3)nn2)[C@@H](O)[C@H]1O returned Pf Dd2 growth -22%.
Screening C#CCNC(=O)C[C@@H]1c2nc(NC(=O)c3ccc(C(C)(C)C)cc3)sc2C[C@@H]2[C@](C)(CO)[C@H](O)CC[C@]21C returned Pf Dd2 growth 4µM*.
For COc1ccc(C(=O)N2CCC3(CC2)NCCc2c3[nH]c3ccccc23)cc1 the results were Pf Dd2 growth -18%.
For CCOC(=O)c1cnc2c(ccc3ccccc32)c1Nc1ccc(OC)c(OC)c1 the results were Pf Dd2 growth 3.5µM*.
Screening NC(=O)c1ccccc1OCC(=O)N1CC(CNc2ccccc2)C2(C1)CN(c1ccccc1)C2 (stereo not given) returned Pf Dd2 growth -15%.
For Cc1ccccc1OCc1nc2ccccc2n1Cc1ccccc1Cl the results were Pf Dd2 growth 27%.
`COCCN1C(=O)c2ccccc2C(C(=O)Nc2nnc(COC)s2)C12CCCCC2` (stereo not given) gave Pf Dd2 growth -26%.
Screening O=C(NC[C@H]1O[C@@H](CO)[C@@H](O)[C@H]1N1CCCCC1)c1ccccc1 returned Pf Dd2 growth -23%[44.1 µM].
Screening Cc1cc(C(F)(F)F)nn1CC(=O)N1CC[C@H](CO)[C@H](NC(=O)C2CC2)C1 returned Pf Dd2 growth -9%.
Screening Cc1ccc(C(=O)c2cn(Cc3ccccc3)c3cc4c(cc3c2=O)OCCO4)cc1 returned Pf Dd2 growth inactive.
Cc1cccc2nnc(N3CCN(C(=O)CCc4ccccc4)CC3)n12 was read as Pf Dd2 growth -14%.
Screening CCC(C(=O)NCc1cc2c(cc1OC)CCC2)n1cccn1 (stereo not given) returned Pf Dd2 growth -11%.
For Cc1cccc(CSc2nc3cccnc3n2Cc2ccc(C(=O)NCc3ccco3)cc2)c1 the results were Pf Dd2 growth -14%.
CC(Oc1ccccc1)C(=O)N1CCOCCNC(=O)CC1 (stereo not given) was read as Pf Dd2 growth 10%.
CCc1cccc(NC(=O)c2ccc3c(c2)N(C)C2CCCCCN2C3=O)c1 (stereo not given) was read as Pf Dd2 growth -27%.
Screening COC(=O)c1nnn(-c2cccc(C)c2)c1C(=O)OC returned Pf Dd2 growth 6%.
Screening O=C(NC1CCNCC1)C1CCN(c2nc(-c3ccccc3)nc3c2CCC3)CC1 returned Pf Dd2 growth -11%.
`COc1ccc(C(=O)N2CCC(N3C(=O)C(O)C34CCCCC4)CC2)c(OC)c1` (stereo not given) gave Pf Dd2 growth 6%.
Screening CCOC(=O)C1(Cc2cccc(C(F)(F)F)c2)CCN(Cc2cc(C(C)C)n[nH]2)CC1 returned Pf Dd2 growth 7.1µM*.
